# Pf growth 48h: inhibits P. falciparum growth in the first generation, 48 h; Potency, µM (top dose mostly 28.7 µM), usual class: inhibitors; P. falciparum luciferase growth in erythrocytes, 48 h; 5.9% of 310,000 active
#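 A one-generation exposure of luciferase-tagged malaria parasites in RPMI 1640/Albumax erythrocyte culture, 37 C and 5% CO2. Inhibition is inferred from decreased luminescence after adding detection reagent.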
# FBPA Giardia inh: inhibitors of Giardia lamblia fructose-1,6-bisphosphate aldolase; A8B2U2; purified Giardia FBPA; Potency, µM (series often up to 59.6 µM), hits mostly inhibitors; 0.71% of 290,000 active; AID 2451; further: nearly all actives have a fitted effect of over 55% in size
# Target sequence (A8B2U2 whole entry, looked up): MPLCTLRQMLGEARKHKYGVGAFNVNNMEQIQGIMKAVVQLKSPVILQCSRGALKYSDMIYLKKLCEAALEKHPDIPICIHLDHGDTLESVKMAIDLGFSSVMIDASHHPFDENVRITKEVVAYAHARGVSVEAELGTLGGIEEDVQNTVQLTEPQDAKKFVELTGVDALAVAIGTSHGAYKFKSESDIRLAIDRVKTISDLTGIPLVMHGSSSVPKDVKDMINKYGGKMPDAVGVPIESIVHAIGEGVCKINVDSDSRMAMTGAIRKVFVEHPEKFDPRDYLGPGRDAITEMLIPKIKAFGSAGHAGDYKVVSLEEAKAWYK
#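 40 nM FBPA preincubated 10 min at RT with compound (up to 57.5 uM final), then substrate plus GAPDH/TPI/NAD/arsenate coupling and diaphorase/resazurin added. Fluorescence read after 20 min at RT, 525/598 nm.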
# CHX counter: counter-screen for Shiga toxin inhibitors: cycloheximide protein synthesis inhibition | 12% of 300,000 active | cell reporter, cycloheximide protein synthesis inhibition counterscreen | max response, % | AID 2314; in the data active means max response mostly above about 13%, no sharp cut-off; inactive means mostly below about 14%; further: read at 38.3 µM for the half of the compounds with a filed dose
# Shiga inhibitor: Shiga toxin inhibition; Vero cells, Shiga toxin protein synthesis inhibition reporter; inhibition, % at 38.7 µM; 9.2% of 290,000 active; in the data active means inhibition mostly above about 28%, no sharp cut-off; inactive means mostly below about 43%
# NS1 inh: inhibitors of influenza NS1 protein function | Potency, µM (titrated, usually from 46.1 µM) | 0.4% of 270,000 active; calls by dose curve; further: actives are rising curves; nearly all actives have a fitted effect of over 50% in size
#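 Recovery from NS1-induced slow growth read by OD600 in budding yeast switched to galactose assay medium (pH 6.0, -URA) at 1:100 dilution. Compound 23 nl per well; the matching strain lacking NS1 serves as control.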
# Pf growth 96h: P. falciparum growth inhibition at 96 hour, primary screen for plastid delayed-death inhibitors | Potency, µM (series often up to 28.7 µM), hits mostly inhibitors | 6.9% of 320,000 active | P. falciparum luciferase reporter growth, 96 h
#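 Delayed-death screen, second-generation endpoint: infected erythrocytes, 2% hematocrit, 0.05% parasitemia final; 96 hours at 37 C, 5% CO2; luciferase detection reagent; luminescence decrease equals reduced growth.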
# A number is an active result; i = inactive; ? = inconclusive; nt = no result shown; + = active, no number; ! = not active in a repeat; [ ] = remark or other dose. Hits are enriched below; roughly 21% of the tested compounds scored in any of these assays. Unless noted, the call rests on the fitted dose curve; in most records, active means well fitted curve in the direction sought with a large enough effect; inconclusive means small, poorly fitted or top-dose-only effect, or another doubt; inactive means no such curve, though single readings can be large; an effect the other way counts as inactive or inconclusive.
SMILES,Pf growth 48h,FBPA Giardia inh,CHX counter,Shiga inhibitor,NS1 inh,Pf growth 96h
CCOc1ccccc1CNc1ccc(O)cc1,?,11.2µM,i,i,i,?
Cc1ccc(-c2csc3ncn(CC(=O)NCC(c4ccco4)N4CCCC4)c(=O)c23)cc1 (centres undefined),i,nt,nt,nt,nt,?
CCCCn1c(N)c(N(CC(C)C)C(=O)CCNC(=O)c2ccc(Cl)cc2)c(=O)[nH]c1=O,i,nt,nt,nt,nt,i
Cc1csc(NC(=O)c2cnccn2)n1,i,i,45,i,i,nt
COc1ccc(-c2c(C)nc3c(-c4ccccn4)cnn3c2N)cc1,i,i,59.5,96.3,i,i
COc1cc([N+](=O)[O-])ccc1NC(=O)Cc1ccccc1,i,i,i,i,i,i
O=C(CC(=O)c1ccccc1)Nc1cc([N+](=O)[O-])ccc1Cl,i,i,16,i,?,i
CC(=O)c1ccc(NC(=O)c2cc(CC(C)C)nc3ccccc23)cc1,?,i,48,82,i,?
Cc1ccc2nc(-c3ccccc3)cn2c1,i,i,i,i,i,?
COc1ccc(NC2CCCN(C(=O)c3ccc(C)c(N4CCNC4=O)c3)C2)cc1 (centres undefined),i,nt,i,i,i,i
COc1ccc(NS(=O)(=O)c2csc(C(N)=O)c2)cc1,7.38µM,i,i,i,i,?
Cc1ccc(S(=O)(=O)Nc2ccccc2CNC2CCCCC2)cc1,i,i,i,i,nt,i
CCc1nnc(NC(=O)CSc2nc(-c3ccccc3)c(-c3ccccc3)o2)s1,i,i,i,i,i,i
CCOC(=O)C1=CCN(Cc2ccccc2)CC1,i,?,i,i,i,?
CCOC(=O)C1CCN(C(C(=O)Nc2ccc3c(c2)OCCO3)c2ccccc2)CC1 (centres undefined),i,i,i,i,i,i
CCc1ccc(OCC(=O)N/N=C(\C)c2ccc(-n3ccnc3)cc2)cc1,?,i,16,51,i,?
Cc1cc(C(=O)COC(=O)C2=COCCO2)c(C)n1-c1ccc2c(c1)OCO2,nt,i,65.7,138.0,i,i
COc1ccc2nc(-c3ccccn3)[nH]c2c1,i,i,36,59,i,i
O=C(C1=C[C@@H](c2ccc(C(F)(F)F)cc2)C[C@@H](OCc2ccc(CO)cc2)O1)N1CCN(Cc2ccc3c(c2)OCO3)CC1,?,i,i,i,i,2.3µM
CN1CCN(c2ncnc3ccc(-c4cccc(C#N)c4)cc23)CC1,nt,i,nt,nt,nt,nt
CC1(C)CC(N=Cc2c(O)n(Cc3ccc4c(c3)OCO4)c(=O)c3ccccc23)CC(C)(C)N1,8.3µM,i,i,i,nt,10µM
COc1cc(OC)c2c(-c3cccc(/C=C/c4ccc(F)cc4)c3)cc(=O)oc2c1,nt,i,50,+,nt,nt
COC(=O)c1ccc2c(=O)n(Cc3ccco3)c(SCC(=O)Nc3cc(C)on3)nc2c1,4.7µM,i,i,i,i,i
Cc1ccnc(NC(NC(=O)C(C)C)(C(F)(F)F)C(F)(F)F)c1,i,i,i,i,i,i
COc1ccc(N2CCN(C(=O)CCNC(=O)c3ccc(C(C)(C)C)cc3)CC2)cc1,10.4µM,i,i,i,i,?
SMILES,Pf growth 48h,FBPA Giardia inh,CHX counter,Shiga inhibitor,NS1 inh,Pf growth 96h
C=CCN(c1ccccc1Cl)S(=O)(=O)c1cccc(C(=O)NCCc2ccc(OC)cc2)c1,?,i,i,i,i,?
Nc1nc(Cl)nc2c1ncn2[C@@H]1O[C@H](COP(=O)(O)OP(=O)(O)OP(=O)(O)O)[C@H](O)[C@H]1O,nt,i,nt,nt,i,nt
COc1ccccc1N(CC(=O)NCCc1ccccc1)C(=O)CCC(=O)Nc1cc(C)ccn1,i,i,i,i,i,?
CCN(CC)c1ccc(S(=O)(=O)N2CCOCC2)cc1NC(=O)COC(=O)/C=C/c1ccc(C)o1,?,nt,nt,nt,nt,i
COc1cccc(OC)c1OC(=O)/C=C/c1ccc(C)o1,i,i,i,i,i,i
O=S(=O)(c1ccc(F)c(F)c1)N1CCCc2ccccc21,i,i,37.3,63.6,i,i
CCOc1ccc(C(=O)Nc2ccc(N3CCN(C)CC3)cc2)cc1[N+](=O)[O-],?,i,i,i,i,i
O=C(Nc1c(C(=O)Nc2cccc(F)c2)oc2ccccc12)c1ccc2c(c1)OCO2,i,i,i,i,i,?
O=C(NCc1ccncc1)C(=O)NC1CC1,i,i,i,i,nt,i
COC(=O)c1ccc(CSc2nc3ccc(Cl)cc3[nH]2)o1,nt,i,i,i,i,i
Cc1nc(SCC(=O)NC(=O)NCCC(C)C)c2c(-c3cccs3)csc2n1,12µM,i,i,i,i,?
CN(CCCC(=O)NCc1ccc2c(c1)OCO2)S(=O)(=O)c1ccc([N+](=O)[O-])cc1,?,i,i,i,i,i
Cc1cc(NC(=O)Nc2ccc(F)cc2)no1,i,nt,26,69,i,?
Cc1ccc(-n2ncc3c(NNC(=O)c4cccs4)ncnc32)cc1,i,i,i,i,nt,?
N#CCc1nn2c(-c3ccccc3)ccnc2c1C#N,?,i,i,i,?,i
Cc1nc(N)sc1-c1csc(Nc2ccccn2)n1,i,?,34,122,i,i
CC(C)(C)NC(=O)NCCc1ccccc1,i,i,36,59,i,i
O=C(CSc1n[nH]c(Cc2ccccc2)n1)Nc1ccccc1Br,i,i,i,i,i,i
CCc1sc(C(=O)Nc2ccc(NC(C)=O)cc2)cc1C,i,i,i,i,i,i
COc1cccc(CNc2nc3nc(C)cc(C)n3n2)c1,i,i,11,i,i,nt
COc1ccc(C(=O)O/N=C(\N)c2ccncc2)cc1OC,?,i,14.6,i,i,?
CC(C)(C)c1ccc(C(=O)NCc2cccnc2)cc1,i,i,i,i,i,i
COC(=O)C1=CN(Cc2ccccc2)C=C(C(=O)OC)C1c1ccc(OC)c(OC)c1,?,i,i,i,i,i
CCCCC/C=C\C\C=C/C=C/C=C/[C@@H](SCC(NC(=O)CCC(N)C(=O)O)C(=O)NCC(=O)O)[C@@H](O)CCCC(=O)O (some centres undefined),nt,i,nt,nt,nt,nt
O=C(/C=C/c1ccc(N2CCCCC2)c([N+](=O)[O-])c1)c1ccc(O)cc1,?,i,47,55,i,?
CC(C)Cn1c(N)c(C(=O)CSc2n[nH]c(N)n2)c(=O)n(C)c1=O,i,nt,nt,nt,nt,i
O=C(C1=C[C@@H](c2ccc(C(F)(F)F)cc2)C[C@@H](OCCCCO)O1)N1CCN(Cc2ccc3c(c2)OCO3)CC1,?,i,i,i,i,9.3µM
O=C(N/N=C/c1ccc(Cl)cc1)C(=O)N1CCCCCC1,i,?,i,i,i,i

# High-throughput results from PubChem BioAssay.
